This passage reports Potency results from PubChem BioAssay (NCATS).

Results filed as inconclusive are left out. Entries that show only a call come without a potency. Calls of active or inactive are those of the source. Calls follow the shape of the dose curve; as a rule, active = well fitted inhibition curve with a large enough effect; inconclusive = small, poorly fitted or top-dose-only effect; inactive = flat fitted curve, though single readings scatter.
Potency is read from the fitted curve at half-maximal effect.

This experiment can be described thus: P-glycoprotein substrates identified in KB-8-5-11 adenocarcinoma cell line, qHTS therapeutic library screen (AID 1346987). Also: nearly all actives have a fitted effect of over 65% in size. The conditions noted are these: KB-8-5-11 (P-gp overexpressing) viability, CellTiter-Glo, 72 h; series mostly up to 44.5 µM. In a few lines:
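Steps: plate 500 KB-8-5-11 cells/well in DMEM + 10% FCS (colchicine removed); pin compounds in dose-response; incubate 72 h, 37 degree C, 5% CO2; add CellTiter-Glo, 5 min; read luminescence.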
Take `C[C@@H]1C[C@H]2O[C@@]3(O[C@@H]2C(C)(C)O)C(O)[C@@]2(C)C4CCC5C(C)(C)[C@@H](O[C@H]6OC[C@H](O)[C@@H](O)[C@@H]6O)CC[C@@]56C[C@@]46CC[C@]2(C)C13` (some centres not stated): the Potency entry was “inactive”. Turning to `N#Cc1ccc(COC[C@H]2O[C@@H](n3c(NCc4ccc(Cl)c(Cl)c4)nc4c(N)ncnc43)[C@H](O)[C@@H]2O)cc1`, the Potency entry was “inactive”. To `O=C(Nc1cnc(Cl)nc1)c1ccc(F)c(F)c1` belongs “inactive”.

As to `CCCCC1CCC(c2nc(-c3ccncc3)no2)CC1` (configuration not stated), the Potency entry is “inactive”. Under `C=C1C(=O)OC2C3=C(C)C(=O)CC3C(C)CC(O)C12` (configuration not stated) stands “inactive”; under `COc1cc2c(c(OC)c1OC)-c1c(cc3c(c1OC)OCO3)C[C@@H](C)[C@](C)(O)C2`, “inactive”.

`COc1ccccc1N1CCN(CC(C(=O)NC(C)(C)C)c2ccccc2)CC1` (configuration not stated): the Potency entry is “inactive”. Take `O=S1(=O)CCN(Cc2cc(NCC3CCOCC3)c3[nH]c(-c4ccccc4)cc3c2)CC1`: the Potency result is “inactive”.

For `COC(=O)CC1OC(C)C2=C(O)c3c(O)cccc3C(=O)C23OC13` (configuration not stated), the Potency is 10.1 µM (active). Take `C=CCC1=C[C@]2(OC)[C@H](C)[C@@H](c3ccc4c(c3)OCO4)O[C@]2(OC)CC1=O`: the Potency result was “inactive”.

In the case of `COc1ccc(NC(=O)c2ccc(-c3ccc(-c4nnc(C)o4)cc3C)cc2)cc1N1CCN(C)CC1`, the Potency result is “inactive”. For `CN(C)C(=O)Nc1cccc(-c2ccc(N(C)C)cc2)c1`, the Potency result was “inactive”. In the case of `NCCCNCCCCNC(=O)C(O)NC(=O)CCCCCCN=C(N)N` (configuration not stated), the Potency entry is “inactive”. As for `COc1ccc(Cl)c(Nc2ncnc3cc(OCC4CCN(C)CC4)c(OC)cc23)c1`, the Potency entry is “inactive”. To `CC1(C=O)CCCC2(C)C1CCC13CC(CO)C(CCC12)C3` (configuration not stated) belongs “inactive”. Under `Cc1cc(NC(=O)c2cccc(NC(=O)/C=C/CN(C)C)c2)ccc1Nc1nccc(-c2cccnc2)n1` stands “inactive”; under `Cc1cc2c(c(=O)o1)C=C1CC[C@H]([C@H](C)Cn3cnc(=N)c4[nH]cnc43)C[C@@H]1O2`, “inactive”; under `O=C(c1c(F)ccc(NS(=O)(=O)N2CC[C@@H](F)C2)c1F)c1c[nH]c2ncc(-c3cnc(C4CC4)nc3)cc12`, “inactive”. Under `COc1cc(C(=O)O)ccc1NC(=O)C1NC(CC(C)(C)C)C(C#N)(c2ccc(Cl)cc2F)C1c1cccc(Cl)c1F` (configuration not stated) stands “inactive”; under `Cc1ccc(-c2ncccn2)c(C(=O)N2C[C@H](COc3ccc(F)cn3)CC[C@H]2C)c1`, “inactive”; under `CCCOc1ccc2nc(NC(=O)OC)sc2c1`, 5.8 µM (active). Turning to `CN(C)C(=O)COC(=O)c1cc(-c2ccc(C3CCNCC3)cc2)c2ccc(-c3ccc(C(F)(F)F)cc3)cc2c1`, the Potency is 18.4 µM (active). To `CC(C)=CCC/C(C)=C/COCC1OC(n2ccc(=O)[nH]c2=O)C(O)C1O` (configuration not stated) belongs “inactive”; to `C=C[C@@]1(C)CCC2C(=CCC3[C@]2(C)CCC[C@@]3(C)C(=O)O)C1` (some centres not stated), “inactive”.

For `CCCC1(CCC)CCC2(CCN(CCCN(CC)CC)C2)CC1`, the Potency was 2.31 µM (active). Take `C=C1C(=O)O[C@@H]2[C@H]1CC(=O)[C@H](C)[C@@](O)(C(=O)/C=C/C)[C@H]2OC(=O)C(C)CC` (some centres not stated): the Potency was 5.7 µM (active). To `Cc1cn(CCN2CCN(c3ccccc3-c3cc(C#N)cc(C(=O)NCCCN4CCCC4)c3)CC2)c2ccccc12` belongs 18.4 µM (active). Under `C[C@]12CC[C@@H]3c4ccc(OS(=O)(=O)O)cc4CC[C@H]3[C@@H]1CCC2=O` stands “inactive”; under `NCCOc1cc(C(=O)Nc2cc(OCCN)c3ccccc3n2)nc(C(=O)Nc2cc(OCCN)c3ccccc3n2)c1`, “inactive”. To `Cc1cc(C)nc(SCC(=O)Nc2ncc(Cc3cccc4ccccc34)s2)n1` belongs “inactive”. On to `CC[C@@H](C)Nc1cc(C(=O)NC2CC3CCC(C2)N3c2ccc(C(=O)C3CC3)cn2)c(C)cc1C(N)=O` (some centres not stated), for which the Potency is 0.13 µM (active). To `CCCCc1ccc(NS(=O)(=O)c2ccc(F)cc2)cc1` belongs “inactive”.
